Many of the other results were omitted from the sample, so the strongest signals are more common in it than they were.

What all share (assay): glycan array binding signal (z-score within array); higher = stronger binding
Details in all cases: glycan notation: IUPAC condensed, linker removed

Assay [1] has as its system GalNAc4S6S(b1-4)GlcNAc. A digest of the protocol: (§1)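 Arrays were curated from the Consortium for Functional Glycomics database, 3228 in total, and kept only where the protein sequence was available. Binding is expressed as a within-array Z-score. This score was averaged across arrays of the same protein sequence at different concentrations or buffers and across linkers, and negative values can be read as non-binding.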

In assay [2] the test system is GalNAc3S(b1-4)GlcNAc. Summed up:
as §1

Assay [3] relates to Glc(a1-4)Glc(a1-4)Glc(a1-4)Glc. Summed up: as §1
Assay [4] has as its system Glc(a1-6)Glc(a1-6)Glc. A digest of the protocol:
as §1

Assay [5] has as its system Glc(a1-4)Glc. A digest of the protocol:
as §1

The subject of assay [6] is GlcA3S(b1-3)Gal(b1-4)GlcNAc(b1-2)Man. A digest of the protocol:
as §1

The subject of assay [7] is GlcA(b1-3)Gal. A digest of the protocol:
as §1

In assay [8] the test system is Glc(b1-4)Glc. A digest of the protocol:
as §1

In assay [9] the test system is Glc(b1-6)Glc. A digest of the protocol:
as §1

The test system of assay [10] is GlcA(b1-3)GlcNAc. Summed up:
as §1

Chain of SpGH101 (Streptococcus pneumoniae), Q8DR60 (Q8DR60 42-1567): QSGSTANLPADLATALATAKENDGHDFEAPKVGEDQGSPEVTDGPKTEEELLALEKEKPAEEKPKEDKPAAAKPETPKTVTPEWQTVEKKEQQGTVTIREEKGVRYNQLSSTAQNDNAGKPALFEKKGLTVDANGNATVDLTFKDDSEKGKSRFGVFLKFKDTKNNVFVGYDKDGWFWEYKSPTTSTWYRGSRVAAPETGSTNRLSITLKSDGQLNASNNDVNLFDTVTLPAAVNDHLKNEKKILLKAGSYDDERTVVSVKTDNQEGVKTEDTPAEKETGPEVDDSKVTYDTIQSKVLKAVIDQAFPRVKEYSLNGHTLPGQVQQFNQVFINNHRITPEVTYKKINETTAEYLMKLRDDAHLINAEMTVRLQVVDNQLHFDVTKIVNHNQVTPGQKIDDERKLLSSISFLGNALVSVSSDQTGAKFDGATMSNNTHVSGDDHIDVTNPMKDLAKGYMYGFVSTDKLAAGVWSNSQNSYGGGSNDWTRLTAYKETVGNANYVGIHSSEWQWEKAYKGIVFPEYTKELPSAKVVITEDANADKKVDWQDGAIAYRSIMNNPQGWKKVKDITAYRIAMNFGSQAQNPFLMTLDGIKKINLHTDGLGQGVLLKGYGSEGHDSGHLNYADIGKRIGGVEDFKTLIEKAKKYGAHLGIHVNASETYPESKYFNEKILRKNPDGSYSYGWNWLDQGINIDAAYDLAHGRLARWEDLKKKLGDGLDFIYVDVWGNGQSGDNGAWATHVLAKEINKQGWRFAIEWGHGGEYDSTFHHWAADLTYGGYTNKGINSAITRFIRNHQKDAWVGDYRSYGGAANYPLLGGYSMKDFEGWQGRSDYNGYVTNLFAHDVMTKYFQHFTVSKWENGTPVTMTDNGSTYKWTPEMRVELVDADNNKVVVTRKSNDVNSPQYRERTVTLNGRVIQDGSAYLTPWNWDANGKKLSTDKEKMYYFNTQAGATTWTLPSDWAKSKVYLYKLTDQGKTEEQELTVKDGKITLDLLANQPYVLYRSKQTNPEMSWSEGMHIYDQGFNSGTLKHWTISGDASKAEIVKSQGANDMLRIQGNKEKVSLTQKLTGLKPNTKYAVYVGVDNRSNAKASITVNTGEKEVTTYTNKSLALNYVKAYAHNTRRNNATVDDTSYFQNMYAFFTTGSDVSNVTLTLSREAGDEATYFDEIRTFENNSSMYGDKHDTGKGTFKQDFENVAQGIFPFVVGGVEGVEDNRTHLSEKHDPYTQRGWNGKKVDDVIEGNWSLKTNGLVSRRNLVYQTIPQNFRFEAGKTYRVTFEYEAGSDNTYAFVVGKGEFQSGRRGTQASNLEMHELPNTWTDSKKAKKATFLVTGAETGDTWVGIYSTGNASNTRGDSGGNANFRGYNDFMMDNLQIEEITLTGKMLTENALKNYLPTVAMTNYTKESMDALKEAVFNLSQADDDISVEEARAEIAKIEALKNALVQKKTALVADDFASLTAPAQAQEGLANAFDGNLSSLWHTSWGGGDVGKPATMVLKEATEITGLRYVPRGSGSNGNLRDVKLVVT
Chain of GspB (Streptococcus gordonii), Q939N5 (Q939N5 whole entry): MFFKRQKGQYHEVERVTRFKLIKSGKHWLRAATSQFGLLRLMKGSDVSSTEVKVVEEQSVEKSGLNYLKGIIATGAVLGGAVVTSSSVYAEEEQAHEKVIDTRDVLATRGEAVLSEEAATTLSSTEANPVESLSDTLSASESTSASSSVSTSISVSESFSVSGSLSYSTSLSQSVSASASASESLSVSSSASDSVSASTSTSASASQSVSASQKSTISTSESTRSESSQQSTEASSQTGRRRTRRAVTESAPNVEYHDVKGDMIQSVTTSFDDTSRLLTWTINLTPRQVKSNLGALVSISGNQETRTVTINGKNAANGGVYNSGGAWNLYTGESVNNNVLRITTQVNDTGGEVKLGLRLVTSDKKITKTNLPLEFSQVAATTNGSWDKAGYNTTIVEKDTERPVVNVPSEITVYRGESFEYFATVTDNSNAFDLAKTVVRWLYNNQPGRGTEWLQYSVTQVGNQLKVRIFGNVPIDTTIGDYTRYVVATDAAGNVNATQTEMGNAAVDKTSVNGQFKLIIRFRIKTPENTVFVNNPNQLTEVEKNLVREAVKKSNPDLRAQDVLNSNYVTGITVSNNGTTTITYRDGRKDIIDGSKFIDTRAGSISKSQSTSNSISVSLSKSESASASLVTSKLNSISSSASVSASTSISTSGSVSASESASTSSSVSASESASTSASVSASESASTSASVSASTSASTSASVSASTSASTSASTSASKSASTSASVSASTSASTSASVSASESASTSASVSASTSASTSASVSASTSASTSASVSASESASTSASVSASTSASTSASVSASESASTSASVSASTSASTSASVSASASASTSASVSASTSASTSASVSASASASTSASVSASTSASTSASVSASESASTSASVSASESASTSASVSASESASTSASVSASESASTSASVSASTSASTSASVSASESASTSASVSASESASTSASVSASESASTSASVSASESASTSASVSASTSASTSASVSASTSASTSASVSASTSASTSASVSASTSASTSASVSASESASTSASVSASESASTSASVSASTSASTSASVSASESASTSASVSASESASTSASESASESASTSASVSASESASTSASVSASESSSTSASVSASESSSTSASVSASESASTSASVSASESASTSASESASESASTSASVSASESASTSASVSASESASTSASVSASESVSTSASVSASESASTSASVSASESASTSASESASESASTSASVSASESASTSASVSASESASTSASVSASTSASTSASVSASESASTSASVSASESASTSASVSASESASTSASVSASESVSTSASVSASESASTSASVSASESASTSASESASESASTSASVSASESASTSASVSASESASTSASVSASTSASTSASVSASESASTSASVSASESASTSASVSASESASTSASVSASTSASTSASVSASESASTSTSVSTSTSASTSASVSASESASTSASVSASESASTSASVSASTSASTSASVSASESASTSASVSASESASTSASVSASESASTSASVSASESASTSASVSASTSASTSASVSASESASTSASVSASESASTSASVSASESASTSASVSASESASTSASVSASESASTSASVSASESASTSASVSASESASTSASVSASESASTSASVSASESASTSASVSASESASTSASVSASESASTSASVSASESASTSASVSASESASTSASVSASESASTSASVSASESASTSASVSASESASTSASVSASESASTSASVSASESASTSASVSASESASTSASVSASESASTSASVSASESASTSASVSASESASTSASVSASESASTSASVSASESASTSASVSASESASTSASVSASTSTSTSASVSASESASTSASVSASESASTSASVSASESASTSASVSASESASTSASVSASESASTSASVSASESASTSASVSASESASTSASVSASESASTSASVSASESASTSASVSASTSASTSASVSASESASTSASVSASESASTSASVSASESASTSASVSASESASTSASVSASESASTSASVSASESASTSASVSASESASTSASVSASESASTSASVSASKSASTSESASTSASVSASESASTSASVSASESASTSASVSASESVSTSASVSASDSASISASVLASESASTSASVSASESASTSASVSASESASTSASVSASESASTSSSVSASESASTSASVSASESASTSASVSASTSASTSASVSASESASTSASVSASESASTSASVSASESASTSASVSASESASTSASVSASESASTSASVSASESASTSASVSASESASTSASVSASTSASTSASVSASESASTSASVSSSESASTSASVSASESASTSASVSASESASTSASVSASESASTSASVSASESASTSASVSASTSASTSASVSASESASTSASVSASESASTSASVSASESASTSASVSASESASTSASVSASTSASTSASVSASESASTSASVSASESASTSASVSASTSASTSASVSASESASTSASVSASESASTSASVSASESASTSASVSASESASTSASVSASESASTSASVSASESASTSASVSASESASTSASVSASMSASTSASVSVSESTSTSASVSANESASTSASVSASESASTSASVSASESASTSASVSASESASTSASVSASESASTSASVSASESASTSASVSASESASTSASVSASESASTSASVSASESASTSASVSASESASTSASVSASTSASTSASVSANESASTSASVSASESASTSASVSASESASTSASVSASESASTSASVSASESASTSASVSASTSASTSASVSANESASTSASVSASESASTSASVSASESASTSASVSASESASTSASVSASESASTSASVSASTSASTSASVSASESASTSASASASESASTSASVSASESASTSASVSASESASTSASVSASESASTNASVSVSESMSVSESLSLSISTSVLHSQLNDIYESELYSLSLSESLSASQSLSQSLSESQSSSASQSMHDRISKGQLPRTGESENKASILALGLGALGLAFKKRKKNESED

For LcI (Legionella pneumophila), the “glycan array binding signal (z-score)” value in [1] is -0.709.

As for “AgI/II Vhelical-GFP (Streptococcus mutans)”, the figures for the “glycan array binding signal (z-score)” value in assay [2], in [3] and in assay [4] were -0.11, -0.13 and -0.269, respectively.

On to “SiiE (Salmonella typhimurium), A0A0H3NVH0”, for which the “glycan array binding signal (z-score)” value in assay [5] was -0.099.

For AgI/IIC123-GFP (Streptococcus mutans), the “glycan array binding signal (z-score)” value in assay [6] turned out to be 3.12.

For the substance GspB (Streptococcus gordonii), Q939N5, in assay [7], the “glycan array binding signal (z-score)” value was -0.677.

For the substance “SpGH101 (Streptococcus pneumoniae), Q8DR60”, the “glycan array binding signal (z-score)” value in [4] was -0.103; in [8] it was -0.147; in assay [9] it was -0.186; in assay [7], -0.183; in assay [10] it was 3.66.

Source of the values: the supplement of paper PMC8728848.
